According to PubChem BioAssay AID588342 (National Center for Advancing Translational Sciences (NCATS), 2011):
In all, about 360,000 compounds went through this assay and about 25,000 (6.9%) were called active. Entries that show only a call come without a potency. Not shown: some 9% with an inconclusive outcome. Calls come from the whole dose curve; as a rule, active = well fitted inhibition curve with a large enough effect; inconclusive = small, poorly fitted or top-dose-only effect; inactive = flat fitted curve, though single readings scatter. The sample as a whole holds a higher share of actives than the screen did.

target: Luciferin 4-monooxygenase (Photinus pyralis) (UniProt P08659); experiment: qHTS profiling assay for firefly luciferase inhibitor/activator using purifed enzyme and Km concentrations of substrates (counterscreen for miR-21 project); details: purified FLuc, luminescence inhibition; series mostly up to 57.5 µM; note: nearly all actives have a fitted effect of over 55% in size
Sequence (P08659 whole entry, looked up): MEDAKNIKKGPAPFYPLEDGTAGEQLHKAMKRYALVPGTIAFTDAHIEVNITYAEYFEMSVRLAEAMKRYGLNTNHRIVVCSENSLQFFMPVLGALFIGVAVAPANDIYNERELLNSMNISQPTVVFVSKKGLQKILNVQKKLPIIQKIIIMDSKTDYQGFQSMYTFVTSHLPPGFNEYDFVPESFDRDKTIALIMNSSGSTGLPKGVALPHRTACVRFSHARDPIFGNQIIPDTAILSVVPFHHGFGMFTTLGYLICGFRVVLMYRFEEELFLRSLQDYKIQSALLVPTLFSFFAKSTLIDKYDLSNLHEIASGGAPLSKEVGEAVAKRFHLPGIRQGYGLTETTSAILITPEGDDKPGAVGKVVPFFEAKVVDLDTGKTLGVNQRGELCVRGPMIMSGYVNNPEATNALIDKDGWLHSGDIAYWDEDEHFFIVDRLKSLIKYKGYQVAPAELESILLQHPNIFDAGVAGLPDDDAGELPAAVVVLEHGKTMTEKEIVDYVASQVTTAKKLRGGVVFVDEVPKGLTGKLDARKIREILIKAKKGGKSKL
Source text: MLPCN Grant: 1 R21 NS059478-01 (miR-21 grant) Assay Provider: NCGC NCGC Assay Overview: Firefly (Photinus pyralis) luciferase is one of the most commonly used transcriptional reporters for a number of reasons. It is considered one of the more dynamically responsive reporters -that is, responsive to changes in reporter transcription - as it requires no post-translational modifications and is enzymatically active directly after protein synthesis (Wood, 1998). Additionally, the half-life of the luciferase protein is short relative to other reporter-gene products (Wood, 1995). Whereas reporters with long half-lives potentially allow for increased signal due to accumulation of reporter-gene product, once accumulated in the cell, dynamic changes in reporter-gene expression may be difficult to detect(Fan and Wood, 2007; Almond et al., 2004). It has been shown that wild-type P. pyralis luciferase has a half-life of approximately […] hours in mammalian cells (Thompson et al., 1991). Firefly luciferase reporter-gene assays are also generally considered one of the most sensitive assay types (Wood, 1995; Wood, 1998). Although light produced in a bioluminescence reaction is of lower intensity than that produced during fluorescence emission, this is offset by little to no background light inherent to luminescent assays. Thus the luciferase reporter can be expressed at much lower levels than fluorescent proteins while still providing robust signal. # However, it was initially observed, in 1991, by Thompson et al., that compounds that resemble the substrates of firefly luciferase (FLuc) can act as competitive inhibitors of the enzyme, and that these compounds, upon interaction with luciferase in the cell, can actually stabilize the protein and increase its half-life. Accumulated intracellular FLuc protein can be measured as an increase in luminescence signal, upon addition of detection reagents (which contain high concentrations of FLuc substrates) commonly used in high-throughput screening. In cell-based reporter gene assays that use FLuc as the reporter gene to quantitate the potential influence of a given compound against the target biology, this apparent increase in luminescence can mistakenly be interpreted as identification of a compound that is active against the target of interest. This is the case for the miR-21 FLuc reporter gene assay used to identify inhibitors of the miR-21 pathway (PubChem AID 2289) - compounds of interest will inhibit miR-21 biogenesis/expression or activity, and are identified by causing an increase in luminescence, due to increased FLuc translation. However, FLuc inhibitory compounds that stabilize the FLuc protein will give an identical read-out, making it difficult to distinguish compounds that are active against the target from those active against FLuc. Previous profiling work to determine the prevalence of compounds that affect FLuc enzymatic activity (PubChem AID 411) identified that ~3% of the MLSMR library (then at ~72K) inhibited FLuc. […] Since the MLSMR had grown to ~350K compounds, and since it was expected that a significant percentage of compounds found active in the miR-21 FLuc assay would be FLuc inhibitors, the library was screened for activity against FLuc using a biochemical assay of purified FLuc and KM concentrations of FLuc substrates (D-luciferin and ATP).
NCGC Assay Protocol Summary: Reagents: 50mM Tris acetate, pH 7.5; 10mM Mg acetate; 10uM D-luciferin (Sigma #L9504); 10uM ATP; 0.01% Tween-20; 0.05% BSA; 10nM P. pyralis luciferase (Sigma #L9506) Control compounds used were two known firefly luciferase inhibitors (compounds (2) and (5) in Auld et al., 2010), and DMSO. […]

Compound	Potency
CCCCCn1c(=O)c(C(=O)NCc2ccccn2)c(O)c2ccccc21	inactive
COc1ccc(C(=O)CC2C(=O)N(C)C(=O)N(C)C2=O)cc1	inactive
C[C@@]1([C@@H](NP(=O)(c2ccccc2)c2ccccc2)c2ccccc2)C[C@H]1CCO	inactive
O=C1NC(=O)N(Cc2ccco2)C(=O)/C1=C\c1ccc(-c2ccc(F)cc2)o1	10.7 µM (active)
COC(=O)C1=C(c2c(C)noc2C)C[C@@H]2CC[C@H]1N2C(=O)NCc1ccc2c(c1)OCO2	inactive
CCC(=NCCc1ccccc1)c1c(O)n(C2CCCCC2)c(=O)[nH]c1=O	inactive
Cc1ccccc1NC(=O)COC(=O)c1cc(C)n(C2CC2)c1C	inactive
Fc1ccc(C2N3CCCN23)cc1 (stereo not given)	inactive
CCN(CC)C(=O)c1ccc(NC(=O)c2sccc2-c2ccccc2)cc1	inactive
Cn1c(O)c(C=NCCN2CCNCC2)c(=O)n(C)c1=O	inactive
COC(=O)C1=C(c2ccc(F)cc2OCc2ccccc2)C[C@@H]2CC[C@H]1N2C(=O)NCc1ccc(C(C)(C)C)cc1	inactive
CCC(=NCc1ccco1)c1c(O)n(Cc2ccccc2)c(=O)[nH]c1=O	inactive
CN1CCC(OC(=O)c2cccc(F)c2)CC1	inactive
Cc1cccc(Cn2cccc(C(=O)Nc3ccc4c(c3)OCCO4)c2=O)c1	15.1 µM (active)
O=C1NC(=O)N(c2ccc(F)cc2)C(=O)/C1=C/c1ccc2c(c1)CCCN2Cc1ccccc1	inactive
Cc1cccc(N2C(=O)NC(=O)/C(=C\c3cnn(-c4ccccc4)c3)C2=O)c1	15.1 µM (active)
CC(C)(C)c1ccc(OC(=O)N2CCCCC2)cc1	10.7 µM (active)
Cc1ccc(-c2nc3ccccc3c(=O)n2-c2ccc(Br)cn2)cc1	inactive
CC(=O)Oc1ccccc1C(=O)Nc1ncc([N+](=O)[O-])s1	6.75 µM (active)
O=C(CCC(=O)N1C[C@H]2C[C@@H](C1)c1cccc(=O)n1C2)NCc1ccccc1C(F)(F)F	inactive
CC(C)CN1CCN(Cc2ccccc2C(F)(F)F)CC1CCO (stereo not given)	inactive
CC(C)c1ccc(OCC(=O)N2CCCN(C)CC2)cc1	inactive

Compound	Potency
Cc1ccccc1N1C(=O)NC(=O)/C(=C\c2cc(C)n(C)c2C)C1=O	inactive
CC(=O)Cc1ccc(OC(C)C)cc1	inactive
COC(=O)C1=C(c2ccc3ccccc3c2)C[C@@H]2CC[C@H]1N2C(=O)NCCO	inactive
CN1CCN(C(=O)COc2ccc(C(C)(C)C)cc2Br)CC1	inactive
Cc1nc2ccccn2c1P(=S)(N1CCCCC1)N1CCCCC1	inactive
CCN1C(=O)C(=Cc2c(C)n(CC(=O)NCC3CCCO3)c3ccccc23)C(=O)N(CC)C1=S (stereo not given)	inactive
COC(=O)C1=C(c2cccc(OCc3ccccc3)c2)C[C@@H]2CC[C@H]1N2C(=O)NCc1ccc(Br)cc1	inactive
O=C1NC(=O)C(C/C=C/c2ccccc2)C(=O)N1	inactive
O=[N+]([O-])c1cnc2ccc3ccccc3c2c1	inactive
CC(C)c1c(CN(C)C(C)Cc2ccccc2)n(C)n(-c2ccccc2)c1=O (stereo not given)	inactive
COc1ccc(NC(=O)Nc2cccc3cccnc23)cc1	1.9 µM (active)
NC(=O)Cn1cc(C(=O)c2ccccc2F)c2ccccc21	inactive
CC1=C(C(=O)Nc2ccccc2)S(=O)(=O)CCO1	inactive
CC(=O)Nc1ccc(C(=O)C(Cc2ccccc2)N(C)C)cc1 (stereo not given)	inactive
CSC1=NP(=S)(SC)N(C)c2nc3n(c21)CCC3 (stereo not given)	inactive
O=[N+]([O-])c1ccc(C2C3C(c4ccccc4)=NC4(CCCCC4)N32)cc1 (stereo not given)	inactive
COc1cccc(-c2nc3ccc(N4CCN(C)CC4)cc3[nH]2)c1	0.269 µM (active)
COC(=O)C1=C(c2ccc(C(C)=O)cc2)C[C@@H]2CC[C@H]1N2C(=O)NCCNC(C)=O	inactive
C[C@]12CC[C@H](O)C[C@H]1CC[C@@H]1C2CC[C@]2(C)[C@@H](C3=CC(=O)OC3)[C@@H](O)C[C@]12O (stereo not given in full)	inactive
COC(=O)C1=C(c2ccc(-c3ccccc3)c(F)c2)C[C@@H]2CC[C@H]1N2C(=O)NCc1ccc(F)cc1	inactive
O=c1c2ccccc2nc(/C=C/c2ccco2)n1-c1ccccc1O	inactive
CCC1(C)CC(CCNCc2ccc(N(C)C)cc2)(c2ccc(F)cc2)CCO1 (stereo not given)	inactive

Compound	Potency
Cc1ccc(NC(=O)N(Cc2ccc3c(c2)OCO3)C2CCN(Cc3ccccc3)CC2)cc1F	inactive
CN(C)CC1CCCCC1=O (stereo not given)	inactive
Cc1cc(C)cc(NC(=S)NC2CC3CCCC(C2)N3Cc2cccs2)c1 (stereo not given)	inactive
CCCCCn1c(=O)c(C(=O)NCc2ccccc2)c(O)c2ccccc21	inactive
O=C(O)CCn1cc(C=C2C(=O)NC(=S)NC2=O)c(-c2cccc(Br)c2)n1	21.3 µM (active)
C=CCN1C(=O)NC(=O)/C(=C/c2ccc(OCC(=O)Nc3ccc(C)cc3)cc2)C1=O	21.3 µM (active)
CC/C(=N\NC(=O)c1ccccc1O)c1c(O)n(Cc2ccccc2)c(=O)[nH]c1=O	9.53 µM (active)
Cc1ccnc(-n2c(C)cc(/C=C3\C(=O)NC(=S)N(C)C3=O)c2C)c1	7.57 µM (active)
CC1(C)Cc2c(C#N)c(N3CCNCC3)nc(-c3ccco3)c2CS1	inactive
COCCNC(=O)CN1C2CCC1CC(O)(c1cccnc1)C2 (stereo not given)	inactive
Cn1cc(C(=O)OCC(=O)N2CCCC2)c2ccccc21	inactive
N#Cc1ccc(Cn2cc(C(=O)c3ccco3)c3ccccc32)cc1	19 µM (active)
COC(=O)C1=C(c2ccccc2OCc2ccccc2)C[C@@H]2CC[C@H]1N2C(=O)NCc1ccc(OC)cc1	inactive
Cc1ccc(NN=C2C(=O)OC(C)(C)OC2=O)c(C)c1	9.53 µM (active)
Cn1c(O)c(C=NCCCC(=O)O)c(=O)n(C)c1=O	inactive
Cc1cc(C=C2C(=O)NC(=O)NC2=O)c(C)n1-c1ccncc1	inactive
O=C(OCC(=O)c1cccs1)C1=COCCO1	23.9 µM (active)
O=C(Nc1cccc(OC(=O)N2CCCCC2)c1)N1CCOCC1	inactive
O=C(O)c1ccccc1NC(=O)C1C2CCC(O2)C1C(=O)O (stereo not given)	inactive
Cc1ccc(C(C)C)c(OCC(=O)N2CCN(CC(=O)N3CCOCC3)CC2)c1	inactive
Cc1nnc(NC(=O)c2cccn(Cc3cccc(F)c3)c2=O)s1	inactive
